Source: PubChem (National Center for Advancing Translational Sciences (NCATS))
An excerpt weighted towards active compounds, which were near 10% of everything screened.
GLS inhibitor: glutaminase GLS (human) inhibition; O94925; GLS enzymatic activity, qHTS titration; Potency, µM (series often up to 45.5 µM), inactives show at the highest dose activity change, negative = inhibition, usual class: inhibitors; 410,000 compounds, 0.21% hits; AID 624170; note: % is set by controls: 0 for no effect and ±100 for the full control effect
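Compounds were pin-transferred onto hKGA, after which L-glutamine (1 mM solution) and a detection mix of glutamate oxidase, HRP and Amplex Red were added. Initial and 30 min RT fluorescence reads were collected.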
BAZ2B block: blocks human BAZ2B; AlphaScreen BAZ2B-H3K14Ac peptide displacement; 360,000 compounds, 4.4% hits; Potency, µM (titrated, usually from 114 µM), without a hit: at the highest dose activity change, negative = inhibition, usual class: inhibitors; AID 504333; Q9UIF8; note: % is set by controls: 0 for no effect and ±100 for the full control effect; nearly all actives have a fitted effect of over 60% in size
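AlphaScreen displacement: compounds (up to 110uM) incubated 30 min at room temperature with a preformed 50 nM BAZ2B/50 nM biotinylated H3K14Ac peptide complex in PBS pH 7.4 with Tween-20. Donor and acceptor beads at 10 ug/mL final added, 20 min light-protected before reading.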
JMJD2A Tudor: inhibitors of human JMJD2A Tudor domain; O75164; AlphaScreen JMJD2A-Tudor / H3K4me3 peptide binding; Potency, µM (series often up to 114 µM), for the others: top-dose activity change, negative = inhibition, hits mostly inhibitors; 390,000 compounds, 4.4% hits; AID 504339; note: % is set by controls: 0 for no effect and ±100 for the full control effect; nearly all actives have a fitted effect of over 50% in size
G9a inh: inhibitors of human histone lysine methyltransferase G9a; Q96KQ7; 350,000 compounds, 8.8% hits; Potency, µM (series often up to 102 µM), inactives show top-dose activity, negative = inhibition, most hits filed as inhibitors; AID 504332; G9a H3K9 monomethylation, AlphaScreen, 2 h; note: % is set by controls: 0 for no effect and ±100 for the full control effect; nearly all actives have a fitted effect of over 75% in size
Target sequence (Q96KQ7 913-1193 limits assumed): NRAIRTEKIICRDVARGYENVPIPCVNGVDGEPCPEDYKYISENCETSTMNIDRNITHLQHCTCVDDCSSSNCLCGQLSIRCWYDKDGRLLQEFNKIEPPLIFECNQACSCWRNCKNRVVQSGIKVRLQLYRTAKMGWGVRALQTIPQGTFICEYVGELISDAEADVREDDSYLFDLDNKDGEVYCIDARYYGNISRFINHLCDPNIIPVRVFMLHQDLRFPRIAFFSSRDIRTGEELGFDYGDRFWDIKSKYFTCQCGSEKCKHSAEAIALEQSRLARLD
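Quantitative HTS format: methyltransferase activity on a biotin-tagged H3K9 peptide is measured by AlphaScreen, using a rabbit anti-monomethyl-H3K9 antibody with streptavidin donor and anti-IgG acceptor beads. Final levels are 20 nM enzyme, 500 nM peptide, 20 uM SAM; 2 h RT.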
HP1b binding inh: blocks HP1-beta chromodomain binding to methylated histone tails. 390,000 compounds, 0.56% hits. AlphaScreen HP1-beta / biotin-H3K9me3 peptide binding. Potency, µM (highest dose often 114 µM), for inactives: top-dose activity change, negative = inhibition, most hits filed as inhibitors. P83916; note: nearly all actives have a fitted effect of over 70% in size
Target sequence (P83916 whole entry, looked up): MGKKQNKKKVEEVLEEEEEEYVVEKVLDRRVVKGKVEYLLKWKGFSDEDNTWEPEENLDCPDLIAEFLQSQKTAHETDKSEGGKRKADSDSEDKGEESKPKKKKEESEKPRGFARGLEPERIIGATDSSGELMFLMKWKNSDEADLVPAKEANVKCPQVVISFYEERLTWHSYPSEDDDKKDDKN
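Compound inhibition of the preformed complex between 50 nM HP1-beta and 50 nM biotinylated H3K9me3 peptide was read by AlphaScreen. Buffer was PBS pH 7.4 with 0.01% Tween-20. Incubations ran 30 min at room temperature, with 10 ug/mL donor/acceptor beads.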
An asterisk follows results filed as active; ? = inconclusive; . = not tested or not shown; ! = a repeat was not active; [ ] = remark or other dose. Calls come from the whole dose curve; as a rule, active = well fitted curve in the direction sought with a large enough effect; inconclusive = small, poorly fitted or top-dose-only effect, or another doubt; inactive = no such curve, though single readings can be large; an effect the other way counts as inactive or inconclusive. Potency is the fitted concentration of half-maximal effect.

SMILES	GLS inhibitor	BAZ2B block	JMJD2A Tudor	G9a inh	HP1b binding inh
CCN1CCN(C(c2ccc(F)cc2)c2sc3nc(-c4ccco4)nn3c2O)CC1 (stereo unspecified)	9%	14%	-6%	5%[59 µM]	77%
CCOC(=O)CC1C(=O)NCCN1C(=O)c1cc2c(=O)n3cccc(C)c3nc2s1 (stereo unspecified)	-5%	2%	-27%	?	24%
O=C(COC(=O)CNC(=O)c1ccc(Cl)c([N+](=O)[O-])c1)NC(=O)CN1CCCC1=O	4%	11%	-14%	-37%[0.501 µM]	11%
CC1CCC(=O)N(CCC#N)CC1 (stereo unspecified)	0%	-30%	-8%	50µM*	23%
O=C(c1ccco1)N1CCC2(CC1)CCN(C(c1ccccc1)c1ccccc1)CC2	.	.	.	-9%[12.7 µM]	.
CCOc1ccccc1NC(=O)c1nnn(CC(=O)Nc2ccccc2CC)c1N	-4%	.	-18%	6%[59 µM]	13%
COc1cc(/C=C/CNC[C@H]2O[C@@H](n3cnc4c(N)ncnc43)[C@H](O)[C@@H]2O)ccc1O	21%	.	.	.	.
COc1ccc(NC(=O)CN2CCCCC2)cc1S(=O)(=O)N1CCCCC1	-7%	.	2.5µM*	.	?
O=S(=O)(Nc1nc2c(s1)CCCC2)c1ccc2ccccc2c1	12%	?	?	50µM*	9%
COc1ccc(C(=O)/C=C/c2ccc(OC)c(Cn3nnc4ccccc43)c2)cc1	8%	-34%	-25%	21%[59 µM]	7%
CCOC(=O)c1cnc(SC2CC(=O)N(c3cccc(OC)c3)C2=O)nc1N (stereo unspecified)	8%	0%	-15%	35µM*	41%
CCOc1ccc2ncc(C(=O)c3ccc(OC)cc3)c(N3CCN(CC)CC3)c2c1	5%	?	-33%	45µM*	12%
O=C1c2cccnc2C(Nc2ccc(Br)cc2Br)N1Cc1cccs1 (stereo unspecified)	.	-24%	.	-24%	.
O=C(COc1ccc(F)cc1)Nc1nc2c(s1)CCCC2	4%	?	-24%	-14%	9%
COc1ccc(N=c2oc3c(OC)cccc3cc2C(=O)NCc2ccco2)cc1OC	-2%	8%	-30%	?	10%
O=C(Nc1cc(Cl)cc(Cl)c1)c1ccc(F)c(S(=O)(=O)N2CCCCCC2)c1	6%	-2%	-13%	2%[59 µM]	52%
COC(=O)c1cc(NC(=O)Cc2ccc(OC)c(OC)c2)cc(C(=O)OC)c1	55%	3%	45µM*	9%	3%
CCC(Sc1nnc2c3ccccc3n(CC)c2n1)C(=O)Nc1ccc(NC(C)=O)cc1 (stereo unspecified)	-25%	-9%	-13%	-46%[59 µM]	8%
Cc1cc(-c2csc(N)n2)c(C)n1-c1ccc(Cl)c(Cl)c1	-19%	?	56µM*	20µM*	?
Nc1ccc(-c2nc3ccc(N)cc3[nH]2)cc1	27%	?	56µM*	-39%	?
COc1cccc2[nH]c3c(N4CCC(C)CC4)ncnc3c12	-1%	.	-25%	25%[59 µM]	14%
CCc1ccc(C(=O)c2cn(CC(=O)Nc3ccc4c(c3)OCCO4)c3ccc(C)cc3c2=O)cc1	17%	-11%	-15%	-5%[59 µM]	22%
Cc1ccc([C@@H]2C[C@H]3[C@@H](CN2S(=O)(=O)c2ccc(C)cc2)C(=O)C[C@@H](c2ccc(Cl)cc2)N3S(=O)(=O)c2ccccc2C)cc1	2%	.	.	.	.
CCCCOC(=O)CCc1c(C)[nH]c(=S)[nH]c1=O	-20%	-7%	-14%	35%[0.501 µM]	43%
Cc1nc(NC(=O)C23CC4CC(CC(C4)C2)C3)sc1Cc1ccc2c(c1)OCO2	12%	-36%	?	35µM*	-2%
SMILES	GLS inhibitor	BAZ2B block	JMJD2A Tudor	G9a inh	HP1b binding inh
COCc1cc(=O)n2c(-c3ccccc3OC)n[nH]c2n1	0%	-28%	-18%	3.2µM*	11%
O=C(Cn1c(=O)n(Cc2ccco2)c(=O)c2c3c(sc21)CCCCC3)Nc1ccccc1	-8%	50µM*	32µM*	.	-29%
CCc1nnc(NC(=O)c2cc(-c3ccc(C)o3)nc3ccccc23)s1	19%	-20%	89µM*	?	8%
COc1ccc(NC(=O)Nc2nc3c(s2)CCCC3)cc1	9%	-10%	-21%	79µM*	13%
S=C(NCc1ccccc1)NC1CCCc2ccccc21 (stereo unspecified)	6%	-21%	-18%[11.4 µM]	6%	7%
Cc1cnc(NC(=O)CSc2ncc(-c3ccccc3)n2Cc2ccco2)s1	-1%	22µM*	?	?	-2%
CC(C)(C)c1ccc(C(=O)NNc2ncnc3c2cnn3-c2ccccc2)cc1	-8%	1%	-26%	10%[59 µM]	29%
COc1ccc(OC)c(CNC(=O)CCc2c(C)nc3c(c2C)c(=O)n(C)c(=O)n3C)c1	0%	-12%	0%	-1%[59 µM]	28%
CC[C@]1(c2cccc(C)c2)C(=O)N(C(=O)OC)N1C(=O)OC	22%	-37%	-1%	40µM*	50%
Cc1nc2ccccc2c2c(N)c3ccccc3n12	?	?	?	18µM*	?
C=CCc1cc(OC)ccc1OCCON1C(=O)CCC1=O	-8%	?	-23%[11.4 µM]	8%[59 µM]	-9%
O=C1ON=C(c2ccccc2)/C1=C/c1ccccc1	21%	-27%	-25%	45µM*	37%
Cc1cccc(CN2CCN(C(=O)c3cccc4ccccc34)CC2)c1	-11%	56µM*	2.2µM*	23%[0.501 µM]	?
CCOc1nc2c(c(-c3cccs3)c1C#N)Cc1ccccc1-2	-21%	4%	-2%	-37%	13%
CCOc1ccc2nc(NC(=O)CN3CCN(C)CC3)sc2c1	12%	?	-18%	35µM*	7%
CC(=O)c1cccc(NC(=O)c2nccnc2C(=O)O)c1	1%	-10%	20µM*	?	15%
